# Reference: PubChem BioAssay AID2284084 (EPA ToxCast)
# Calls of active or inactive are those of the source. Rule for the calls: active = hit-call score of the fitted dose curve at least 0.9, where 1 is the maximum; inactive = score below 0.9.
# Target: human CK1alpha CK1 Kinase, CSNK1A1 (gene 1452) (UniProt P48729)
# Assay: ERF_TW_ENZ_hCSNK1A1: Eurofins (ERF) Enzymatic Radiometric [10 uM ATP] Assay for human CK1alpha CK1 Kinase
# Protocol: ERF_TW_ENZ_hCSNK1A1 is a biochemical, single-readout assay that uses extracted gene-proteins in a cell-free assay. Measurements were taken 0.5 hour after chemical dosing in a 96-well plate. See CK1alpha Human CK1 Kinase Enzymatic Radiometric Assay [10 uM ATP], Panlabs.ERF_TW_ENZ_hCSNK1A1 is an assay component calculated from the ERF_TW_ENZ_hCSNK1A1 assay. It is designed to measure enzyme activity using a type of enzyme reporter as detected by scintillation counting with radiometry technology.Data from the assay component ERF_TW_ENZ_hCSNK1A1 was analyzed at the assay endpoint, ERF_TW_ENZ_hCSNK1A1, in the positive analysis fitting direction relative to DMSO as the negative control and baseline of activity. Using a type of enzyme reporter, loss-of-signal activity can be used to understand changes in enzymatic activity as they relate to gene CSNK1A1. To generalize the intended target to other relatable targets, this assay endpoint is annotated to the kinase intended target family, where the subfamily is serine/threonine kinase.
# CK1alpha (h) is incubated for 120 minutes at room temperature, with KRRRALS(p)VASLPGL (SP15) as substrate, and PP1 Analog II. 1NM-PP1 as control inhibitor. Test Sample Requirements: Compound should be supplied in 100%DMSO. We require a stock solution at a concentration of at least 50x higher than the Final Assay Concentration of your cpd. […]
# Chain of human CK1alpha CK1 Kinase, CSNK1A1 (gene 1452) (P48729 whole entry, looked up): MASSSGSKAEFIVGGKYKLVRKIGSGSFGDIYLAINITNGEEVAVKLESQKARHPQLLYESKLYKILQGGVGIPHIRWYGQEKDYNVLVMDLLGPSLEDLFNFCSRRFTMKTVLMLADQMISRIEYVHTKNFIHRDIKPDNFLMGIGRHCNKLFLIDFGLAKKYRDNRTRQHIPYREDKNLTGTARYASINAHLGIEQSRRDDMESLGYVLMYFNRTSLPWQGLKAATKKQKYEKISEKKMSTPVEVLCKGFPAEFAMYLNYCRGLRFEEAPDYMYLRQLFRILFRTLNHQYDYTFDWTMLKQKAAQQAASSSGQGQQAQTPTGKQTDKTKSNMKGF
row,Compound,AC50
1,O=C(/C=C/c1ccc(O)cc1)CC(=O)/C=C/c1ccc(O)cc1,872 nM (active)
